According to the supplement of paper PMC4466140:

Assays:
Test in all cases: SPOT peptide array binding signal intensity (averaged, normalized) (arbitrary units (background-subtracted, floor 0; scale differs between SH3 domains)); higher = stronger binding of the SH3 domain to the peptide
[1] = molecular target: CaNbp2
How it was run: (§1)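 The binding signal is the normalized, background-subtracted spot intensity averaged over replicates; its arbitrary units differ between domains. It was obtained by incubating 10 μg/ml GST-fused SH3 domains from four yeast species overnight at 4°C in TBS-based blocking buffer on cellulose membranes with synthetic 15-mer peptides, cysteines replaced by serines, then detecting with anti-GST antibody, HRP anti-mouse secondary and luminol.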

[2] = molecular target: CaRvs167
How it was run: as §1

[3] = molecular target: CaRvs167-3
How it was run: as §1

[4] = molecular target: CaSho1
How it was run: as §1

[5] = molecular target: CaSla1-D1-D2
How it was run: as §1

[6] = molecular target: CaSla1-D3
How it was run: as §1

[7] = molecular target: ScAbp1
How it was run: as §1

[8] = molecular target: ScBbc1
How it was run: as §1

[9] = molecular target: ScBem1-D1
How it was run: as §1

[10] = molecular target: ScBzz1-D1
How it was run: as §1

[11] = molecular target: ScBzz1-D2
How it was run: as §1

[12] = molecular target: ScCyk3
How it was run: as §1

[13] = molecular target: ScFus1
How it was run: as §1

[14] = molecular target: ScHof1
How it was run: as §1

[15] = molecular target: ScHse1
How it was run: as §1

[16] = molecular target: ScLsb1
How it was run: as §1

[17] = molecular target: ScLsb2
How it was run: as §1

[18] = molecular target: ScLsb3
How it was run: as §1

[19] = molecular target: ScLsb4
How it was run: as §1

[20] = molecular target: ScMyo3
How it was run: as §1

[21] = molecular target: ScMyo5
How it was run: as §1

[22] = molecular target: ScNbp2
How it was run: as §1

[23] = molecular target: ScPex13
How it was run: as §1

[24] = molecular target: ScRvs167
How it was run: as §1

[25] = molecular target: ScSho1
How it was run: as §1

[26] = molecular target: ScSla1-D1-D2
How it was run: as §1

[27] = molecular target: ScSla1-D3
How it was run: as §1

[28] = molecular target: SpAbp1-D1
How it was run: as §1

[29] = molecular target: SpBbc1
How it was run: as §1

[30] = molecular target: SpBzz1-D1
How it was run: as §1

[31] = molecular target: SpBzz1-D2
How it was run: as §1

[32] = molecular target: SpCyk3
How it was run: as §1

[33] = molecular target: SpHof1
How it was run: as §1

[34] = molecular target: SpHof1-2
How it was run: as §1

[35] = molecular target: SpHof1-3
How it was run: as §1

[36] = molecular target: SpHse1
How it was run: as §1

[37] = molecular target: SpLsb1
How it was run: as §1

[38] = molecular target: SpLsb4
How it was run: as §1

[39] = molecular target: SpMyo1
How it was run: as §1

[40] = molecular target: SpNbp2
How it was run: as §1

[41] = molecular target: SpPex13
How it was run: as §1

[42] = molecular target: SpRvs167
How it was run: as §1

[43] = molecular target: SpSla1-D1-D2
How it was run: as §1

[44] = molecular target: SpSla1-D3
How it was run: as §1

[45] = molecular target: AgAbp1
How it was run: as §1

[46] = molecular target: AgBbc1
How it was run: as §1

[47] = molecular target: AgBem1-D1
How it was run: as §1

[48] = molecular target: AgBzz1-D1
How it was run: as §1

[49] = molecular target: AgBzz1-D2
How it was run: as §1

[50] = molecular target: AgCyk3
How it was run: as §1

[51] = molecular target: AgFus1
How it was run: as §1

[52] = molecular target: AgHof1
How it was run: as §1

[53] = molecular target: AgHse1
How it was run: as §1

[54] = molecular target: AgLsb1
How it was run: as §1

[55] = molecular target: AgLsb4
How it was run: as §1

[56] = molecular target: AgMyo5
How it was run: as §1

[57] = molecular target: AgNbp2
How it was run: as §1

[58] = molecular target: AgRvs167
How it was run: as §1

[59] = molecular target: AgSho1
How it was run: as §1

[60] = molecular target: AgSla1-D1-D2
How it was run: as §1

[61] = molecular target: AgSla1-D3
How it was run: as §1

[62] = molecular target: CaAbp1-D1
How it was run: as §1

[63] = molecular target: CaAbp1-D2
How it was run: as §1

[64] = molecular target: CaBbc1
How it was run: as §1

[65] = molecular target: CaBem1-D1
How it was run: as §1

[66] = molecular target: CaBzz1-D1
How it was run: as §1

[67] = molecular target: CaBzz1-D2
How it was run: as §1

[68] = molecular target: CaCyk3
How it was run: as §1

[69] = molecular target: CaFus1
How it was run: as §1

[70] = molecular target: CaHof1
How it was run: as §1

[71] = molecular target: CaHse1
How it was run: as §1

[72] = molecular target: CaLsb1
How it was run: as §1

[73] = molecular target: CaLsb4
How it was run: as §1

[74] = molecular target: CaMyo5
How it was run: as §1

## DAPASKPSVPPRNYF
[1]
  SPOT peptide array binding signal intensity: ≤ 0
[2]
  SPOT peptide array binding signal intensity: 199
[3]
  SPOT peptide array binding signal intensity: ≤ 0
[4]
  SPOT peptide array binding signal intensity: ≤ 0
[5]
  SPOT peptide array binding signal intensity: 38
[6]
  SPOT peptide array binding signal intensity: ≤ 0
[7]
  SPOT peptide array binding signal intensity: ≤ 0
[8]
  SPOT peptide array binding signal intensity: 5.5
[9]
  SPOT peptide array binding signal intensity: 2
[10]
  SPOT peptide array binding signal intensity: 20
[11]
  SPOT peptide array binding signal intensity: 10
[12]
  SPOT peptide array binding signal intensity: ≤ 0
[13]
  SPOT peptide array binding signal intensity: ≤ 0
[14]
  SPOT peptide array binding signal intensity: ≤ 0
[15]
  SPOT peptide array binding signal intensity: ≤ 0
[16]
  SPOT peptide array binding signal intensity: 681
[17]
  SPOT peptide array binding signal intensity: 2160
[18]
  SPOT peptide array binding signal intensity: 1550
[19]
  SPOT peptide array binding signal intensity: 293
[20]
  SPOT peptide array binding signal intensity: ≤ 0
[21]
  SPOT peptide array binding signal intensity: ≤ 0
[22]
  SPOT peptide array binding signal intensity: 526
[23]
  SPOT peptide array binding signal intensity: 1310
[24]
  SPOT peptide array binding signal intensity: 1530
[25]
  SPOT peptide array binding signal intensity: ≤ 0
[26]
  SPOT peptide array binding signal intensity: 329
[27]
  SPOT peptide array binding signal intensity: 145
[28]
  SPOT peptide array binding signal intensity: 3
[29]
  SPOT peptide array binding signal intensity: 182
[30]
  SPOT peptide array binding signal intensity: 95
[31]
  SPOT peptide array binding signal intensity: 0.5
[32]
  SPOT peptide array binding signal intensity: ≤ 0
[33]
  SPOT peptide array binding signal intensity: 1
[34]
  SPOT peptide array binding signal intensity: 2
[35]
  SPOT peptide array binding signal intensity: 11
[36]
  SPOT peptide array binding signal intensity: ≤ 0
[37]
  SPOT peptide array binding signal intensity: 756
[38]
  SPOT peptide array binding signal intensity: 3340
[39]
  SPOT peptide array binding signal intensity: 2
[40]
  SPOT peptide array binding signal intensity: 3
[41]
  SPOT peptide array binding signal intensity: ≤ 0
[42]
  SPOT peptide array binding signal intensity: 802
[43]
  SPOT peptide array binding signal intensity: ≤ 0
[44]
  SPOT peptide array binding signal intensity: ≤ 0

## DTFLPPPPPPPSNFE
[45]
  SPOT peptide array binding signal intensity: 2
[46]
  SPOT peptide array binding signal intensity: ≤ 0
[47]
  SPOT peptide array binding signal intensity: ≤ 0
[48]
  SPOT peptide array binding signal intensity: ≤ 0
[49]
  SPOT peptide array binding signal intensity: ≤ 0
[50]
  SPOT peptide array binding signal intensity: 1
[51]
  SPOT peptide array binding signal intensity: ≤ 0
[52]
  SPOT peptide array binding signal intensity: 23.5
[53]
  SPOT peptide array binding signal intensity: 4.5
[54]
  SPOT peptide array binding signal intensity: ≤ 0
[55]
  SPOT peptide array binding signal intensity: ≤ 0
[56]
  SPOT peptide array binding signal intensity: 1100
[57]
  SPOT peptide array binding signal intensity: ≤ 0
[58]
  SPOT peptide array binding signal intensity: 1.33
[59]
  SPOT peptide array binding signal intensity: ≤ 0
[60]
  SPOT peptide array binding signal intensity: ≤ 0
[61]
  SPOT peptide array binding signal intensity: 0.5
[62]
  SPOT peptide array binding signal intensity: ≤ 0
[63]
  SPOT peptide array binding signal intensity: ≤ 0
[64]
  SPOT peptide array binding signal intensity: ≤ 0
[65]
  SPOT peptide array binding signal intensity: ≤ 0
[66]
  SPOT peptide array binding signal intensity: 108
[67]
  SPOT peptide array binding signal intensity: 11.8
[68]
  SPOT peptide array binding signal intensity: ≤ 0
[69]
  SPOT peptide array binding signal intensity: ≤ 0
[70]
  SPOT peptide array binding signal intensity: ≤ 0
[71]
  SPOT peptide array binding signal intensity: 3.25
[72]
  SPOT peptide array binding signal intensity: ≤ 0
[73]
  SPOT peptide array binding signal intensity: ≤ 0
[74]
  SPOT peptide array binding signal intensity: 11.5
[1]
  SPOT peptide array binding signal intensity: ≤ 0
[2]
  SPOT peptide array binding signal intensity: 0.5
[3]
  SPOT peptide array binding signal intensity: ≤ 0
[4]
  SPOT peptide array binding signal intensity: 12
[5]
  SPOT peptide array binding signal intensity: ≤ 0
[6]
  SPOT peptide array binding signal intensity: ≤ 0
[7]
  SPOT peptide array binding signal intensity: ≤ 0
[8]
  SPOT peptide array binding signal intensity: ≤ 0
[9]
  SPOT peptide array binding signal intensity: ≤ 0
[10]
  SPOT peptide array binding signal intensity: 2.5
[11]
  SPOT peptide array binding signal intensity: ≤ 0
[12]
  SPOT peptide array binding signal intensity: ≤ 0
[13]
  SPOT peptide array binding signal intensity: ≤ 0
[14]
  SPOT peptide array binding signal intensity: 25.5
[15]
  SPOT peptide array binding signal intensity: ≤ 0
[16]
  SPOT peptide array binding signal intensity: ≤ 0
[17]
  SPOT peptide array binding signal intensity: ≤ 0
[18]
  SPOT peptide array binding signal intensity: ≤ 0
[19]
  SPOT peptide array binding signal intensity: ≤ 0
[20]
  SPOT peptide array binding signal intensity: 2140
[21]
  SPOT peptide array binding signal intensity: 1690
[22]
  SPOT peptide array binding signal intensity: ≤ 0
[23]
  SPOT peptide array binding signal intensity: 140
[24]
  SPOT peptide array binding signal intensity: 1
[25]
  SPOT peptide array binding signal intensity: ≤ 0
[26]
  SPOT peptide array binding signal intensity: ≤ 0
[27]
  SPOT peptide array binding signal intensity: ≤ 0
[28]
  SPOT peptide array binding signal intensity: ≤ 0
[29]
  SPOT peptide array binding signal intensity: ≤ 0
[30]
  SPOT peptide array binding signal intensity: 1360
[31]
  SPOT peptide array binding signal intensity: 6.5
[32]
  SPOT peptide array binding signal intensity: ≤ 0
[33]
  SPOT peptide array binding signal intensity: ≤ 0
[34]
  SPOT peptide array binding signal intensity: 6.75
[35]
  SPOT peptide array binding signal intensity: ≤ 0
[36]
  SPOT peptide array binding signal intensity: 12.5
[37]
  SPOT peptide array binding signal intensity: ≤ 0
[38]
  SPOT peptide array binding signal intensity: ≤ 0
[39]
  SPOT peptide array binding signal intensity: 1100
[40]
  SPOT peptide array binding signal intensity: ≤ 0
[41]
  SPOT peptide array binding signal intensity: ≤ 0
[42]
  SPOT peptide array binding signal intensity: 2
[43]
  SPOT peptide array binding signal intensity: ≤ 0
[44]
  SPOT peptide array binding signal intensity: ≤ 0
